# Measured values published in PubChem BioAssay AID652126 (The Scripps Research Institute Molecular Screening Center, 2013).
# Screen size: about 370,000 compounds; about 3,700 (1%) were called active.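 How the source made its calls: active means activation above the mean over all tested compounds plus 3 SD (cut at about 0.9% in these data); inactive means the rest.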 The full list was thinned out, with actives kept by preference.
# Test system: Nuclear hormone receptor DAF-12 (Strongyloides stercoralis)
# Test: ssDAF-12 driven luciferase reporter activation – cell-based, luminescence, HEK293, GRIP1 co-expression, lit1-tk-luc, primary screen (AID 652126);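 further: 0% = DMSO-only wells and 100% = 3 µM delta7-dafachronic acid wells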
# Conditions: HEK293 ssDAF-12/GRIP1 lit1-tk-luc reporter, at 6.8 µM, active compounds read high, % of 3 µM dafachronic acid response
row,SMILES,activation
1,O=C(Nc1ccccc1C(=O)N1CCOCC1)c1ccc(Cl)cc1,-1.32% (inactive)
2,Cc1cc(NC(=O)Nc2ccccc2[N+](=O)[O-])no1,0.25% (inactive)
3,COc1cccc(-c2cnc(OC(C)(C)C)nc2OC(C)(C)C)c1,-1.2% (inactive)
4,Cn1c(SCC(=O)c2ccccc2)ncc(C(=O)Nc2ccc(F)cc2)c1=O,-0.84% (inactive)
5,COc1ccc(CN2C/C(=C/c3ccccc3)N3C(=O)C[C@@H](c4ccccc4)N=C23)c(OC)c1,-1.31% (inactive)
6,Cc1ccc(NC(=O)Nc2cccc(C(F)(F)F)c2)nc1,4.62% (active)
7,COC(=O)C1CCN(C(=O)COC(=O)c2cc(S(=O)(=O)N3CCOCC3)ccc2C)CC1,-1.23% (inactive)
8,N#CCCN(C(=O)COC(=O)C1CCN(c2ccc(C(F)(F)F)cn2)CC1)c1ccc(F)cc1,-1.01% (inactive)
9,O=C(CSc1nc2ccccc2nc1N1CCCCC1)N1CCN(S(=O)(=O)c2cccc([N+](=O)[O-])c2)CC1,-0.71% (inactive)
10,Cc1cccc(S(=O)(=O)N2CN(CC3CCCO3)c3nc4ccccc4nc32)c1 (stereo not given),-0.43% (inactive)
11,Cc1cccc(C(=O)N2CCc3c([nH]c4ccccc34)C2CC(C)C)n1 (stereo not given),1.53% (active)
12,CCOC(=O)c1c(NC(=O)C2(C)Cc3ccccc3C(=O)O2)sc2c1CCCC2 (stereo not given),-1.31% (inactive)
13,CCOC(=O)C(NC(=O)CC(C)C)(Nc1sc2c(c1C(N)=O)CCCC2)C(F)(F)F (stereo not given),-0.54% (inactive)
14,Cc1cccc(-n2cnc(C(=O)NNC(=S)Nc3ccccc3)c2)n1,-1.77% (inactive)
15,CNc1nc(Nc2ccc(C)c(Cl)c2)nc(N)c1[N+](=O)[O-],2.25% (active)
16,CCCS(=O)(=O)Nc1c(C(=O)O)[nH]c2ccccc12,0.51% (inactive)
17,CC(C)c1cccc(-c2csc(C(O)c3ccccc3)n2)c1 (stereo not given),-1.41% (inactive)
18,C/C(=N\NC(=O)c1cccnc1)c1ccc(-n2ccnc2)cc1,-1.15% (inactive)

row,SMILES,activation
1,CC1CCN(C(=O)CCNC(=O)c2ccccc2)CC1,-0.14% (inactive)
2,Cc1nnc(-c2ccc(Oc3ccc(C)c(C)c3)c([N+](=O)[O-])c2)o1,-0.81% (inactive)
3,Cc1ccc(Cn2cc(CN3[C@@H](C)COc4cc(Br)ccc4S3(=O)=O)nn2)cc1,-1.02% (inactive)
4,COc1ccc(C(=O)NCC[N+](C)(C)C)cc1,-0.25% (inactive)
5,COc1ccccc1C(=O)COC(=O)CSCC(=O)Nc1cc(C)on1,1.36% (active)
6,COc1ccc(C)cc1S(=O)(=O)NC1CCCCC1,-0.84% (inactive)
7,COc1ccc(-n2c(COc3ccccc3)nnc2SCC(=O)Nc2ccc3c(c2)OCO3)cc1,-1.47% (inactive)
8,Cc1nc2ccc(NC(=O)C3CCCCC3)cc2s1,-1.51% (inactive)
9,Clc1ccc(-n2c(SC/C=C/c3ccccc3)nnc2-c2ccco2)cc1,-1.68% (inactive)
10,COC(=O)C1=CO[C@@H](O[C@@H]2O[C@H](CO)[C@@H](O)[C@H](O)[C@H]2O)C2C1C[C@H](O)[C@@H]2C (stereo not given in full),-1.3% (inactive)
11,Cc1ccc(CCNC(=O)c2ccc3nc4ccccc4c(=O)n3c2)cc1,-1.47% (inactive)
12,CCCCN1CCN(C(=O)c2ccc3c(c2)NC(=O)C(C)(C)O3)CC1,-1.34% (inactive)
13,O=C(CSc1nnc(COc2ccccc2)n1Cc1ccco1)c1ccc2ccccc2c1,-1.35% (inactive)
14,O=C(NC1=NCCS1)c1ccc(Cl)s1,-1.02% (inactive)
15,COc1ccccc1C(=O)NCCC(=O)NC1=NCCS1,-0.76% (inactive)
16,C=CCn1c(SCC(=O)Nc2ccc(NC(C)=O)cc2)nc2sc(C)c(C)c2c1=O,-1.09% (inactive)
17,COc1ccc(C=C(C#N)C#N)c(CSc2ccccn2)c1,2.1% (active)
